This is a sample that favours compounds with a hit; in the whole collection about 5.2% have one here.
TrxR1 substrate = is turned over as a substrate by rat TrxR1; actives 0.01% (n = 390,000); purified TrxR1 substrate turnover, NADPH consumption readout; Potency, µM (highest dose often 114 µM), inactives show at the top dose activity change, negative = substrate turnover; AID 588456; note: nearly all actives have a fitted effect of over 50% in size
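Rat TrxR1, dispensed at 90 nM, was prereduced with 400 uM NADPH (final) for 5 min at ~22 deg C, then incubated with compound 15 min before 400 uM selenite. A first-read NADPH fluorescence drop versus no-compound background flagged substrates.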
mIDH1 inhibitor = blocks human mutant IDH1 R132H enzyme | O75874 | IDH1-R132H enzyme, NADPH consumption, diaphorase/resazurin fluorescence | Potency, µM (titrated, usually from 76.6 µM), for the others: top-dose activity change, negative = inhibition, hits mostly inhibitors | actives 0.093% (n = 390,000) | AID 602179; note: nearly all actives have a fitted effect of over 65% in size
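IDH1-R132H (0.5 ug/mL) preincubated 30 min with compound, then NADPH (0.016 mM) and alpha-KG (2 mM) added; 80 min at RT, pH 7.5. Remaining NADPH coupled via diaphorase/resazurin to fluorescence (540/590 nm); concentration-response curves normalized to no-enzyme control.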
PLK1 PBD inh = blocks phosphopeptide binding to human PLK1 polo-box domain; Potency, µM, for the others: max response, negative = inhibition, actives largely listed as inhibitors; AID 720504; actives 2.8% (n = 360,000); Plk1 PBD binding of FITC phosphopeptide, fluorescence polarization; P53350; note: series mostly up to about 57 µM; nearly all actives have a fitted effect of over 65% in size
Sfp inh = blocks B. subtilis Sfp PPTase activity. Q9F4F7. Biochemical Sfp PPTase activity, qHTS. Potency, µM, without a hit: largest response in the series, negative = inhibition, most hits filed as inhibitors. actives 3.5% (n = 310,000);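 note: the enzyme is Sfp with the accession as filed and its product quenches rhodamine fluorescence; 0% = enzyme reaction without inhibitor and -100% = no enzyme wells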
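Fluorescence-quenching assay with 15 nM Sfp, 5 uM rhodamine-CoA and 12.5 uM BHQ-2-labelled ybbR peptide in pH 7.6 Hepes/MgCl2 buffer. Enzyme was pre-incubated with compound for 15 min at room temperature. Rate was taken from the 30-min fluorescence change (525/598 nm).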
TrxR1 inh = blocks rat thioredoxin reductase 1. O89049. recombinant rTrxR1, NADPH fluorescence consumption, selenite substrate. Potency, µM (top dose mostly 114 µM), without a hit: at the top dose activity change, negative = inhibition, most hits filed as inhibitors. actives 1% (n = 390,000); note: nearly all actives have a fitted effect of over 65% in size
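Rat TrxR1 (90 nM in the dispensed reagent) was pre-reduced with 400 uM NADPH for 5 min at room temperature, then incubated with compound for 15 min. After 400 uM selenite was added, NADPH fluorescence (Ex 340/Em 450 nm) was followed for 8 min.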
VDR inhibitor = vitamin D3 receptor (human) inhibition; P11473; Potency, µM, without a hit: max response, negative = inhibition, actives largely listed as inhibitors; AID 504847; actives 0.93% (n = 400,000); VDR-SRC2-3 peptide fluorescence polarization, 2 h
Target sequence (P11473 whole entry, looked up): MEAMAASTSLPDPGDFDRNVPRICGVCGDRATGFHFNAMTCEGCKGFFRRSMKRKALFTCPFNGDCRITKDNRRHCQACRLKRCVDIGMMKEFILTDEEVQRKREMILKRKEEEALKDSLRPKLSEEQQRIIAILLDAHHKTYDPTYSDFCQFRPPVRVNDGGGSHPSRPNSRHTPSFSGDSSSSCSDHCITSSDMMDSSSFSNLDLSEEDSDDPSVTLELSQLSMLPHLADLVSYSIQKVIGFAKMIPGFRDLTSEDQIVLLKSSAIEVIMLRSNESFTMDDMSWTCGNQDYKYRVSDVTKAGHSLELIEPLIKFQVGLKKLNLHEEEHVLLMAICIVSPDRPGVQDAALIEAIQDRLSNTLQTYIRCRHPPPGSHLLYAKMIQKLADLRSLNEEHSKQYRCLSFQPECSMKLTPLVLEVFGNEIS
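Compounds are added to VDR with labelled SRC2-3 coactivator peptide and held 2 h at room temperature. Inhibition of the VDR–peptide interaction is then read as a change in fluorescence polarization.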
* hit, by the source's call; ? = inconclusive; . = no result given; ! = not active in a repeat; [ ] = dose if it differs, or a comment. Calls come from the whole dose curve; as a rule, active = well fitted curve in the direction sought with a large enough effect; inconclusive = small, poorly fitted or top-dose-only effect, or another doubt; inactive = no such curve, though single readings can be large; an effect the other way counts as inactive or inconclusive. Unless noted, % is set by controls: 0 for no effect and ±100 for the full control effect; potency is the fitted concentration of half-maximal effect.

SMILES	TrxR1 substrate	mIDH1 inhibitor	PLK1 PBD inh	Sfp inh	TrxR1 inh	VDR inhibitor
Cc1cc(CNCCN(C)C)c(C)n1-c1cc(S(=O)(=O)N2CCOCC2)ccc1N1CCCC1	27.5%	2.2%	-5.8%	.	89.1µM*	-13.5%
COc1ccccc1N1CCN(C(=O)c2ccc(C(C)(C)C)cc2)CC1	2.4%[57.1 µM]	3.1%	2.67µM*	-7.3%	14.2%[57.1 µM]	?
ClCc1nnc(-c2cc3c(s2)CCCC3)o1	2.5%[11.4 µM]	-2.2%	-13.9%	-14.9%	-6.1%[11.4 µM]	7.6%
CN1CCC(=O)N(C(CSc2ccc(Br)cc2)c2ccccc2)CC1 (stereo not drawn)	-4.3%	.	.	0.0%	-16.4%	-9.4%
CC(C)CC1Nc2ncnc(N3CCN(c4ccccn4)CC3)c2N(Cc2ccccc2)C1=O (stereo not drawn)	7.3%[57.1 µM]	-6.5%	2.5%	.	16.6%	1.5%
COc1cc(/C=C2\SC(=S)N(NS(=O)(=O)c3ccccc3)C2=O)cc(OC)c1OC	-12.1%	-3.3%	0.0%	79.4µM*	-6.8%	?
CCOC(=O)c1ccc(NS(=O)(=O)c2cc3c(cc2C)NC(=O)CO3)cc1	-0.6%	6.7%	29.9µM*	0.7%	5.1%	-10.8%
O=C(O)CC1CC(c2ccccc2)=NO1 (stereo not drawn)	4.1%[57.1 µM]	.	.	.	12.4%[57.1 µM]	-0.6%
C=CC[C@H]1C=C[C@@H](C(C(=O)OC)C(=O)OC)CN1C(C)=O	1.0%	4.4%	23.8µM*	.	14.3%	?
O=C(c1cccs1)N1CCCc2cc(NS(=O)(=O)c3ccc(F)cc3F)ccc21	10.3%[57.1 µM]	3.7%	.	.	23.4%[57.1 µM]	-6.1%
Nc1sc(-c2ccccc2)cc1C(=O)O	.	.	.	-10.8%	.	.
CCOc1ccc(N2C(=O)CC(N3CCN(c4ccccc4F)CC3)C2=O)cc1 (stereo not drawn)	4.7%[11.4 µM]	0.1%	26.7µM*	3.8%	?	-12.8%
NCC(O)COCCC12CC3CC(CC(C3)C1)C2 (stereo not drawn)	0.8%	3.0%	-4.5%	?	5.8%	-8.5%
O=C(COC(=O)c1ccccc1Br)Nc1cccnc1Cl	-3.1%	-1.3%	-3.2%	.	0.3%	-5.2%
CC(=O)N1CCC(N(CCN2CCOCC2)C(=S)Nc2ccc(C)cc2C)CC1	1.8%	-3.1%	-12.1%	15.2%	-9.6%	-21.7%
O=C(O)/C=C/c1cccc(OCc2ccccc2)c1	1.8%[57.1 µM]	5.4%	-6.6%	9.9%	-0.2%[57.1 µM]	0.9%
Cc1c(C(=O)Nc2c3c(nn2C(C)(C)C)CS(=O)(=O)C3)cccc1[N+](=O)[O-]	5.1%[57.1 µM]	-10.8%	7.52µM*	13.1%	27.1%[57.1 µM]	?
COC(=O)c1scc(-c2ccc(C)cc2)c1S(=O)(=O)N1CCN(c2ccc(OC)cc2)CC1	-7.2%[57.1 µM]	-24.3%	.	.	2.6%[57.1 µM]	14.9%
Nc1nc(NCc2cccc(Cl)c2)c2[nH]cnc2n1	2.1%	.	.	.	12.5%	1.1%
CC1CCc2c(sc(NC(=O)c3ccco3)c2C(=O)O)C1 (stereo not drawn)	-7.9%	28.6%	-12.4%	2.8%	4.3%	-9.1%
Cc1ccc(OCC(=O)Nc2cc(NC(=O)COc3ccc(C)cc3)cc(C(=O)O)c2)cc1	6.2%	0.7%	-2.7%	-2.5%	19.7%	-8.4%
CCN(CC)C(=O)C1CCCN(C/C(C)=C/c2ccccc2)C1 (stereo not drawn)	9.2%[57.1 µM]	8.9%	-2.8%	79.4µM*	26.3%	-2.2%
CC(=O)c1ccc2c(c1)c(C#N)c1ccccc1[n+]2[O-]	16.2%[57.1 µM]	-1.4%	2.38µM*	12.7%	10.9%[57.1 µM]	-13.5%
O=C1NN(c2ccc(Cl)cc2)C(=O)/C1=C\c1ccc(-c2cccc(C(=O)O)c2)o1	-1.0%[57.1 µM]	2.8%	23.8µM*	-2.7%	-7.1%[57.1 µM]	?
CN1Cc2c(N3CCOCC3)nc3sc(C(=O)c4ccc(Br)cc4)c(N)c3c2CC1(C)C	-3.9%	1.6%	-0.6%	44.7µM*	17.0%[57.1 µM]	11.2%
SMILES	TrxR1 substrate	mIDH1 inhibitor	PLK1 PBD inh	Sfp inh	TrxR1 inh	VDR inhibitor
COc1ccc2c(c1)C(=O)[C@H](OC(=O)NCc1ccco1)[C@@H](c1ccc(OC)c(Br)c1)O2	.	.	.	-4.1%	.	56.2µM*
O=C(O)/C=C/c1cn(Cc2ccccc2Cl)nc1-c1ccccc1	0.5%	-10.2%	26.7µM*	-19.2%	18.5%	?
CCOC(=O)c1c(C)[nH]c(C)c1S(=O)(=O)N1CCN(c2ccc(Cl)cc2)CC1	6.8%[57.1 µM]	18.8%	.	.	28.5%[57.1 µM]	5.5%
COc1ccc(C(C)=O)cc1COC(=O)c1ccc2c(c1)OCCO2	-3.9%	0.4%	?	.	56.2µM*	-6.5%
CC(=O)C1=C(C)NC(SCC(=O)c2ccc(F)cc2)=C(C#N)C1c1ccco1 (stereo not drawn)	0.6%	4.1%	-8.6%	?	?	32.5%
CCCC1C(C#N)=C(N)Oc2n[nH]c(C(C)(C)C)c21 (stereo not drawn)	-8.2%[57.1 µM]	9.1%	6.7µM*	1.0%	-11.8%[57.1 µM]	?
